HTT-AS promoter = Primary qHTS for Identification of Small Molecule Activators of Huntingtin-Antisense Promoter Activity; Potency, µM (titrated, usually from 57.5 µM), without a hit: at the highest dose activity change, positive = activation, actives largely listed as activators; HEK293 HTT-AS promoter firefly luciferase reporter, 24 h; response scale: percent change from vehicle, -100% = no light; AID 1508624, 2021; 48,000 tested, 0.24% active; note: potency is the fitted concentration of half-maximal effect; nearly all actives have a fitted effect of over 55% in size
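HEK293 Fluc reporter, 2,500 cells/well, 24 h pre-culture; cpds up to 57.5 uM final, 24 h 37 degrees C; Dual-Glo, 10 min RT; normalized vehicle = 0%, zero RLU = -100%.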
HTT promoter inh = Primary qHTS for Identification of Small Molecule Inhibitors of Huntingtin Promoter Activity; HEK293 HTT promoter firefly luciferase reporter, 24 h; Potency, µM (titrated, usually from 57.5 µM), without a hit: at the highest dose activity change, negative = inhibition, usual class: inhibitors; 48,000 tested, 0.93% active; AID 1508623, 2021; note: potency is the fitted concentration of half-maximal effect; nearly all actives have a fitted effect of over 50% in size
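Firefly luciferase readout (Dual-Glo, 10 min RT) after 24 h, 37 °C compound exposure (final up to 57.5 uM) of HEK293 reporter cells cultured 24 h beforehand; PTC124 at 50 uM final as control inhibitor; activity scaled vehicle 0%, zero RLU -100%.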
GALK inhibitor = qHTS Assay for Inhibitors of Human Galactokinase (GALK): NCGC Sytravon Library Screen; P51570; recombinant GALK, Kinase-Glo ATP luminescence, 1 h; Potency, µM (series often up to 57.5 µM), without a hit: top-dose activity, negative = inhibition, hits mostly inhibitors; 44,000 tested, under 10 active; AID 1347072, 2019;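 note: plate controls were full GALK reaction for no effect and reaction lacking GALK for full effect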
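Human GALK (5 nM) was incubated with 35 uM ATP and 100 uM galactose in 20 mM HEPES pH 8.0 with MgCl2, NaCl, DTT and BSA for 1 h at room temperature. Remaining ATP was measured by Kinase-Glo Plus luminescence.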
B2AR arrestin ag = qHTS assay of beta-arrestin-biased ligands of beta2-adrenergic receptor: NCGC Sytravon Library Screen. HTLA Tango cells, beta-arrestin recruitment, luciferase luminescence, 18 h. 44,000 tested, under 10 active. Beta-2 adrenergic receptor (Homo sapiens), P07550. AID 1347077, 2019. Potency, µM (titrated, usually from 46.1 µM), usual class: activators;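 note: potency is the fitted concentration of half-maximal effect; 0% = DMSO and full agonism = EC100 isoproterenol or metaproterenol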
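Tango cells expressing recombinant beta2-AR and beta-arrestin were treated with compounds (up to 46 microM titration) in DMEM with 1% FBS for 18 hr at 37 degrees C. Beta-arrestin recruitment drove tTA-dependent luciferase, read by luminescence; curves were fitted and classed.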
NTMT1 inhibitor = Primary qHTS for Inhibitors of N-terminal methyltransferase 1 (NTMT1): MTaseGlo Assay | Potency, µM (titrated, usually from 114 µM), inactives show at the top dose activity change, negative = inhibition, hits mostly inhibitors | NTMT1 MTase-Glo SAH luminescence, purified enzyme | 59,000 tested, 2.5% active | AID 1645870, 2021 | N-terminal Xaa-Pro-Lys N-methyltransferase 1 (Homo sapiens), Q9BV86;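 note: potency is the fitted concentration of half-maximal effect; plate controls were DMSO vehicle for no effect and no enzyme for full effect; nearly all actives have a fitted effect of over 65% in size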
Target sequence (Q9BV86 whole entry, looked up): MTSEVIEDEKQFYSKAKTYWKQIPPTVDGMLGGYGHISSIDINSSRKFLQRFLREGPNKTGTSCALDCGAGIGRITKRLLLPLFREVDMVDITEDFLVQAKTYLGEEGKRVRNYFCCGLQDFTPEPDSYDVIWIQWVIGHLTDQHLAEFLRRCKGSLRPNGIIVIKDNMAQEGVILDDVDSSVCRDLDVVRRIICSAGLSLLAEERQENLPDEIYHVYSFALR
TSG101-PTAP inh = qHTS Validation Assay for Inhibitors of HIV-1 Budding by Blocking the Interaction of PTAP/TSG101: Sytravon Library Screen; Potency, µM (series often up to 115 µM), actives largely listed as inhibitors; 44,000 tested, under 10 active; Fluorescence polarization, FITC-PTAP peptide/Tsg101, 20 min; note: potency is the fitted concentration of half-maximal effect; 0% is about no effect
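Fluorescence polarization: Tsg101 binding domain (10 uM final) in 10 mM HEPES pH 7.5, 0.15 M NaCl, 0.01% Tween 20, 3 mM EDTA, 0.1 mM TCEP; compounds pinned; FITC-PTAP peptide 50 nM final; 20 min, r.t.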
DYRK1A inh-1 = Assay for Inhibitors of Dual-Specificity Tyrosine-(Y)-Phosphorylation Regulated Kinase 1A (Kinase-Glo assay). shares compounds with NTMT1 inhibitor. recombinant DYRK1A, Kinase-Glo ATP depletion luminescence. Potency, µM (titrated, usually from 76.9 µM), without a hit: at the top dose activity change, negative = inhibition, actives largely listed as inhibitors. 100 tested, 80% active
CLK4 inh-1 = Confirmation Assay for Inhibitors of CDC-like Kinase 4 (Kinase-Glo Assay): SAR round 2; shares compounds with NTMT1 inhibitor; recombinant Clk4, Kinase-Glo ATP luminescence, 4.5 h; Potency, µM (doses to about 76.9 µM), without a hit: top-dose activity, negative = inhibition, usual class: inhibitors; 90 tested, 90% active; AID 493204, 2011
Target sequence (Q9HAZ1 whole entry, looked up): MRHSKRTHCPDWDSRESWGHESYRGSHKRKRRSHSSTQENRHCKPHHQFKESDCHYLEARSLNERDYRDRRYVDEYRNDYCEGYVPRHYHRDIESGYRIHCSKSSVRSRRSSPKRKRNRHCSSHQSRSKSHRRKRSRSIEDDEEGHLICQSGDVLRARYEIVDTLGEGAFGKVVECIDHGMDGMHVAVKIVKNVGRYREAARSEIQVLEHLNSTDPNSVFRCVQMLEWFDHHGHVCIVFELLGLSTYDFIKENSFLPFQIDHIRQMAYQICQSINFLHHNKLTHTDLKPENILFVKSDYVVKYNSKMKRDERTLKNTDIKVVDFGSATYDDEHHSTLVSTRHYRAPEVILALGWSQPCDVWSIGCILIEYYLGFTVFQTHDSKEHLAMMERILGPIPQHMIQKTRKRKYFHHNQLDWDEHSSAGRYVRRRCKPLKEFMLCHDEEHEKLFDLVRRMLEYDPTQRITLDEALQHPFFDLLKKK
CLK4 inh-2 = Kinase Inhibition Study on Inhibitors of CDC-like Kinase 4 (Reaction Biology data): SAR round 2. shares compounds with NTMT1 inhibitor. Potency, µM, actives largely listed as inhibitors. Reaction Biology kinase assay, 10 uM ATP. AID 504421, 2011. 65 tested, 100% active; calls by dose curve
DYRK1A inh-2 = Kinase Inhibition Study on Inhibitors of Dyrk1a (Reaction Biology data); 65 tested, 90% active; Potency, µM, usual class: inhibitors; Reaction Biology kinase assay, 10 uM ATP; shares compounds with NTMT1 inhibitor;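 active = compounds that showed inhibition of Dyrk1a and received a fitted potency; inactive = compounds that showed no inhibition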
CLK2 inh = Kinase Inhibition Study on Inhibitors of CDC-like Kinase 2 (Reaction Biology data); shares compounds with NTMT1 inhibitor; Reaction Biology kinase assay, 10 uM ATP; Potency, µM, most hits filed as inhibitors; 65 tested, 90% active; AID 504427, 2011;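 active = compound that inhibits Clk2 kinase in the dose series, with an IC50 potency reported; inactive = no inhibition seen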
CLK3 inh = Kinase Inhibition Study on Inhibitors of CDC-like Kinase 3 (Reaction Biology data); shares compounds with NTMT1 inhibitor; recombinant CLK3 kinase assay, 10 uM ATP; Potency, µM, actives largely listed as inhibitors; 65 tested, 40% active; AID 504428, 2011;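 active = compounds that inhibited Clk3 enough in the ten-dose series to give a half-maximal potency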
DYRK1B inh = Kinase Inhibition Study on Inhibitors of Dyrk1b (Reaction Biology data) | shares compounds with NTMT1 inhibitor | Recombinant Dyrk1b kinase assay, 10 uM ATP | Potency, µM, usual class: inhibitors | 65 tested, 80% active;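 active = compounds whose dose response shows an inhibitor phenotype against the kinase Dyrk1b; inactive = compounds showing no inhibitor phenotype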
CLK1 inh = Kinase Inhibition Study on Inhibitors of CDC-like Kinase 1 (Reaction Biology data). shares compounds with NTMT1 inhibitor. 65 tested, 90% active. Potency, µM, actives largely listed as inhibitors. recombinant Clk1 kinase assay, 10 uM ATP;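 active = compounds that block the splicing kinase Clk1 enough to give a fitted half-inhibition concentration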
USP2 K63 confirm = Confirmation Assay for Inhibitors of Ubiquitin-specific Protease USP2a Using CHOP2 as the Reporter: K633; shares compounds with NTMT1 inhibitor; 30 tested, 80% active; AID 652172, 2013; USP2 cleavage of DiUb K63-3IQF, fluorescence kinetic; Potency, µM (highest dose often 57.5 µM), for inactives: top-dose activity change, negative = inhibition, most hits filed as inhibitors
Casp6 counter = qHTS for Inhibitors of Ubiquitin-specific Protease USP2a Using CHOP2 as the Reporter: Caspase 6 Assay | shares compounds with NTMT1 inhibitor | Caspase 6 enzyme, Caspase-Glo 6 luminescence | activity change, negative = inhibition, % at 46.1 µM | 30 tested, under 10 active | AID 652277, 2013
The depositor's hits bear a star; i = inactive; u = inconclusive; x = no result shown; [ ] = another dose, or the depositor's remark. Only a selection was taken, and hits are over-represented in it overall. Unless noted, calls come from the whole dose curve; as a rule, active = well fitted curve in the direction sought with a large enough effect; inconclusive = small, poorly fitted or top-dose-only effect, or another doubt; inactive = no such curve, though single readings can be large; an effect the other way counts as inactive or inconclusive.

SMILES | HTT-AS promoter | HTT promoter inh | GALK inhibitor | B2AR arrestin ag | NTMT1 inhibitor | TSG101-PTAP inh | DYRK1A inh-1 | others
CCOC(=O)c1ccoc1-c1ccc2ncnc(NCc3ncc[nH]3)c2c1 | x | x | x | x | 10% | x | u
CCc1ccccc1NC(=O)Cn1c(=O)oc2ccccc21 | -9% | -11% | -1% | i | 2% | i | x
Cc1nc(CCN(C)c2ncnc3ccc(-c4ccc5c(c4)OCO5)cc23)cs1 | x | x | x | x | u | x | x | CLK4 inh-1=0.082µM*
O=C(Nc1ccc([S+](=O)([O-])Nc2nccs2)cc1)c1ncn[nH]1 | x | x | x | x | -11% | x | x
COc1ccc(NC(=O)c2cnn3c(C)cc(C)nc23)cc1 | x | x | x | x | 3% | x | x
Cc1nc(CN(C)c2ncnc3cc(-c4ccc5c(c4)OCO5)ccc23)cs1 | x | x | x | x | u | x | 9.2µM* | CLK4 inh-2=15*;DYRK1A inh-2=i;CLK2 inh=i;CLK3 inh=i;DYRK1B inh=i;CLK1 inh=i
COc1c(C)c(OCC(O)C(C)(C)O)cc2c1COC2=O (stereo not given) | x | x | x | x | -10%[57.5 µM] | x | x
Cc1ccc(-c2cc(C(=O)Nc3ccc(S(N)(=O)=O)cc3)c3cccc(C)c3n2)cc1C | x | x | x | x | x | x | x | USP2 K63 confirm=11µM*;Casp6 counter=u
Cc1nc(C(C)N(C)c2ncnc3ccc(-c4ccc5c(c4)OCO5)cc23)cs1 (stereo not given) | x | x | x | x | -9%[57.5 µM] | x | x | CLK4 inh-1=29µM*
Cc1occc1-c1ccc2ncnc(NCc3ncc[nH]3)c2c1 | x | x | x | x | -12% | x | 2.3µM*
CCn1cnc(CCN(C)c2ncnc3ccc(-c4ccc5c(c4)OCO5)cc23)c1 | x | x | x | x | x | x | 8.2µM*
COc1cccc(Nc2ncc3nc(-c4cn(C)c5ccccc45)c(=O)n(CCC#N)c3n2)c1 | x | x | x | x | x | x | x | CLK4 inh-1=u
COc1ccccc1NC(=O)c1c(NC(=O)c2cccs2)sc2c1CCC(C(C)(C)C)C2 (stereo not given) | 8%[11.5 µM] | -11%[11.5 µM] | -3% | i | 21% | i | x
O=[S+]([O-])(Nc1ccc(-c2nc3ccccc3[nH]2)cc1)c1ccc2c(c1)CCO2 | x | x | x | x | 4% | x | x
COC(=O)c1ccc(CN(Cc2ccc(OC)c(OC)c2)S(=O)(=O)c2cc(C(=O)Nc3cccc(C)c3)ccc2F)cc1 | -3% | -20% | -5% | i | -1% | i | x
O=S(=O)(Nc1nc(CN2CCOCC2)nc2sc3c(c12)CCCC3)c1ccc2ccccc2c1 | x | x | x | x | 11% | x | x
CCOC(=O)c1ccc(-c2ccc3ncnc(NCc4cccs4)c3c2)o1 | x | x | x | x | x | x | 1.5µM* | CLK4 inh-2=0.088*;DYRK1A inh-2=1.4µM*;CLK2 inh=8.5µM*;CLK3 inh=i;DYRK1B inh=4.3µM*;CLK1 inh=0.8µM*
CCOc1ccc(OCc2ccc(C(=O)Nc3cc(OC)c(OC)c(OC)c3)o2)cc1 | 7% | -14% | 5% | i | -2% | i | x
Cc1ccc(-c2cc(C(=O)Nc3ccc(-n4cccn4)cc3)c3ccccc3n2)cc1C | x | x | x | x | -12% | x | x | USP2 K63 confirm=8.6µM*;Casp6 counter=-7
CCS(=O)(=O)N1CCc2cc(C(=O)Nc3cccc(C(C)=O)c3)ccc21 | 0% | 20% | -9% | i | u | i | x
